# Results from PubChem BioAssay (NCATS).
# Inconclusive results are not listed. Where a call stands in place of a potency, no number is given. Calls of active or inactive are those of the source. Calls come from the whole dose curve; as a rule, active = well fitted curve in the direction sought with a large enough effect; inconclusive = small, poorly fitted or top-dose-only effect, or another doubt; inactive = no such curve, though single readings can be large; an effect the other way counts as inactive or inconclusive.
# Columns and labels:
# [1] = molecular target: DNA dC->dU-editing enzyme APOBEC-3G (Homo sapiens) (UniProt Q9HC16); assay: qHTS for inhibitors of Vif-A3G interactions: Validation (AID 588379)
# Summary of the method: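 HeLa cells stably expressing Vif and A3G-eYFP, 700 cells/well, incubated overnight at 37 deg C, then exposed to compound overnight at 37 deg C. Inhibition of Vif-mediated degradation read as increased yellow fluorescence (Ex 488/Em 500-530) by laser-scanning cytometry.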
# [2] = molecular target: Cytochrome P450 3A4 (Homo sapiens) (UniProt P08684); assay: qHTS Assay for Inhibitors and Substrates of Cytochrome P450 3A4 (AID 884); note: nearly all actives have a fitted effect of over 50% in size; note: potency is the fitted concentration of half-maximal effect
# Summary of the method: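 20 nM human CYP3A4 with 25 uM Luciferin-PPXE (at KM) in 200 mM KPO4, preincubated 10 min with compound; NADPH regeneration started a 60 min RT reaction. Luciferin detected by luminescence, normalized to 57 uM ketoconazole as full inhibition.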
# [3] = molecular target: Cytochrome P450 3A4 (Homo sapiens) (UniProt P08684); assay: qHTS Assay for Activators of Cytochrome P450 3A4 (AID 885); note: nearly all actives have a fitted effect of over 65% in size
# Summary of the method: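 20nM CYP3A4 + 25uM Luciferin-PPXE (=KM), 200mM KPO4; cpd 10 min RT; NADPH regen, 60 min RT; stop w/ detection buffer, 20 min; luminescence. Normalized to 57 uM ketoconazole.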
# [4] = molecular target: Luciferin 4-monooxygenase (Photinus pyralis) (UniProt P08659); assay: Biochemical firefly luciferase enzyme assay for NPC (AID 624030);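 note: purified P. pyralis luciferase at 10 nM with luciferin and ATP substrate; series mostly up to about 59 µM; nearly all actives have a fitted effect of over 70% in size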
# Summary of the method: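 Purified P. pyralis luciferase at 10 nM in 50 mM Tris Acetate (final), luminescence read within 5 minutes of enzyme addition to compounds. Activity normalised to PTC124 versus DMSO; concentration-response curves classed by r2, magnitude and activity.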
# Chain of Cytochrome P450 3A4 (Homo sapiens) (P08684 whole entry, looked up): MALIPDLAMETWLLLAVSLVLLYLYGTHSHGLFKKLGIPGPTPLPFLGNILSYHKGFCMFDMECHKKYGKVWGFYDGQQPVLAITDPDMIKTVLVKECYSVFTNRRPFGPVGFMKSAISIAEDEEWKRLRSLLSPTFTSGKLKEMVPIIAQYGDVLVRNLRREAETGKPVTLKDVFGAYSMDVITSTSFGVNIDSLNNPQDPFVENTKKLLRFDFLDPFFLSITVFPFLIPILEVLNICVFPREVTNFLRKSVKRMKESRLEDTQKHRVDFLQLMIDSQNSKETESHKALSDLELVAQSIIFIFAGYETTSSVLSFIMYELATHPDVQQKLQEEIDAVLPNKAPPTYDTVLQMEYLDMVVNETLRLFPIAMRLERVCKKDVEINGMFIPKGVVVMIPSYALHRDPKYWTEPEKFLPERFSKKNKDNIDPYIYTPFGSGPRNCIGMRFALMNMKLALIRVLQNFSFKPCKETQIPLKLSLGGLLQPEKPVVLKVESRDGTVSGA
# Chain of DNA dC->dU-editing enzyme APOBEC-3G (Homo sapiens) (Q9HC16 whole entry, looked up): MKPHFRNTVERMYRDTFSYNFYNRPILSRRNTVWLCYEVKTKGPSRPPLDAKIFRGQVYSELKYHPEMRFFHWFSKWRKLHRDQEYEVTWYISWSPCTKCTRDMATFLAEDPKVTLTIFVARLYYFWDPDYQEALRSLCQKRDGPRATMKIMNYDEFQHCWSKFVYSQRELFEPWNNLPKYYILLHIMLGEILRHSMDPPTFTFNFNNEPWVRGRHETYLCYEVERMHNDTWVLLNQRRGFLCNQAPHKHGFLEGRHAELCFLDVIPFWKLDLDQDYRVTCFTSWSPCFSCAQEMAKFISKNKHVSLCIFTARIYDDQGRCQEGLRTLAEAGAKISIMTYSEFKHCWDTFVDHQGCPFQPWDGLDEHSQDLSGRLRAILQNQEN
# Chain of Luciferin 4-monooxygenase (Photinus pyralis) (P08659 whole entry, looked up): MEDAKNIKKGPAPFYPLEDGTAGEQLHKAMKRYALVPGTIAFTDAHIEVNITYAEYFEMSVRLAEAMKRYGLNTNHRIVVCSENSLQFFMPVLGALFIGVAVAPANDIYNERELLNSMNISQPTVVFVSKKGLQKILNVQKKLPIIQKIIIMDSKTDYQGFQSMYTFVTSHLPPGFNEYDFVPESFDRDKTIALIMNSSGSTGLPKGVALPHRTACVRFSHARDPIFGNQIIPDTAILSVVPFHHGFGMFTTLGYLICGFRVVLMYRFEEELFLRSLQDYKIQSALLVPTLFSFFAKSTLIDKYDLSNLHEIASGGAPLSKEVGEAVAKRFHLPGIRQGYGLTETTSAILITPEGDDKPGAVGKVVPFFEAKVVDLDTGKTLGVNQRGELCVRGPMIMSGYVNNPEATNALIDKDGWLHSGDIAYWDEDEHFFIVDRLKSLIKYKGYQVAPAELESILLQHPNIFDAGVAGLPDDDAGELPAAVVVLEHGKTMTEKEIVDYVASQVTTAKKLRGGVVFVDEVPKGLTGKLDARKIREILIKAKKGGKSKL
smiles,measurement,setting,value
CC1C(=O)OC2CC34C5CC(C(C)(C)C)C36C(OC(=O)C6O)OC4(C(=O)O5)C21O (configuration not stated),Potency,[1],inactive
C=C1C(=O)OC2C[C@@]3(C)CCCC(=C)[C@@H]3CC12 (some centres not stated),Potency,[2],10 µM (active)
same,Potency,[3],inactive
same,Potency,[1],inactive
C1CCN2CC3CC(CN4CCCC[C@@H]34)C2C1 (some centres not stated),Potency,[1],inactive
O=c1cc(-c2cccc(O)c2)oc2cccc(O)c12,Potency,[2],7.94 µM (active)
same,Potency,[3],inactive
same,Potency,[1],inactive
CC(=O)Nc1ccc(-c2nc3ccc(Cl)cc3[nH]2)cc1,Potency,[2],inactive
same,Potency,[1],inactive
C[C@@H]1O[C@@H](OC[C@H]2O[C@@H](Oc3c(-c4cccc(O)c4O)oc4cc(O)cc(O)c4c3=O)[C@H](O)[C@@H](O)[C@@H]2O)[C@H](O)[C@H](O)[C@H]1O,Potency,[2],inactive
same,Potency,[1],inactive
O=C(Cc1ccc(Cl)cc1)c1c(O)cc(O)cc1O,Potency,[2],5.01 µM (active)
same,Potency,[3],inactive
same,Potency,[1],inactive
Cc1csc(-c2nc3ccccc3n2C)n1,Potency,[2],31.6 µM (active)
same,Potency,[3],inactive
same,Potency,[1],inactive
COC(=O)CC[C@@H](C)[C@H]1CC[C@H]2[C@@H]3CC[C@@H]4C[C@H](O)CC[C@]4(C)[C@H]3C[C@H](O)[C@]12C,Potency,[2],inactive
same,Potency,[1],inactive
CC[C@H](/C=C/[C@@H](C)[C@H]1CC[C@H]2C3CC=C4C[C@@H](O)CC[C@]4(C)C3CC[C@]12C)C(C)C (some centres not stated),Potency,[2],inactive
same,Potency,[1],inactive
C=C[C@@H]1CN2CC[C@@H]1C[C@@H]2[C@@H](O)c1ccnc2ccc(OC)cc12,Potency,[1],inactive
COc1ccc(/C=C/C(=O)c2ccc(C)s2)cc1,Potency,[2],inactive
same,Potency,[1],inactive
CC1(C)CC[C@]2(C(=O)O)CC[C@]3(C)C(=CCC4[C@@]5(C)CC[C@H](O)C(C)(C)[C@@H]5CC[C@]43C)C2C1 (some centres not stated),Potency,[2],inactive
same,Potency,[1],inactive
CC12CCC3c4ccc(O)cc4CCC3C1CCC2=O (configuration not stated),Potency,[1],inactive
same,Potency,[4],inactive
COc1cc([C@@H]2c3cc4c(cc3C(OC3OC5COC(C)OC5C(O)C3O)C3COC(=O)[C@@H]32)OCO4)cc(OC)c1O (some centres not stated),Potency,[1],inactive
O=c1cc(-c2ccc(O)cc2)oc2cccc(O)c12,Potency,[2],0.794 µM (active)
same,Potency,[3],inactive
same,Potency,[1],inactive
C=C(CO)C1Cc2c(ccc3c2OC2COc4cc(OC)c(OC)cc4C2C3=O)O1 (configuration not stated),Potency,[1],inactive
COc1ccc(-c2coc3cc(OC4OC(CO)C(O)C(O)C4O)cc(O)c3c2=O)cc1 (configuration not stated),Potency,[2],inactive
same,Potency,[1],inactive
CC1(C)S[C@H]2[C@@H](NC(=O)C(N)c3ccccc3)C(=O)N2[C@H]1C(=O)O (some centres not stated),Potency,[1],inactive
